# Measurements taken from PubChem BioAssay (NCI).
# About 83,000 compounds went through this panel and 20% of them were active in at least one assay; those are over-represented in the sample as a whole.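 Step 1: grow cells in 96-well plates. Step 2: add test compound at a single concentration. Step 3: incubate 48 h. Step 4: record percent growth.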 Unmarked numbers belong to inactive results. Active and inactive are the calls of the source. How the source made its calls: active means growth percent below 10; inactive means the rest.
# Tests used:
# Test in all cases: NCI-60 one-dose screen, 48 h (100 = growth as untreated, 0 = no growth, -100 = all killed)
# Settings in all cases: 10 µM unless noted
# NCI-H23 lung = tested on: NCI-H23 lung
# NCI-H226 lung = tested on: NCI-H226 lung
# NCI-H322M lung = tested on: NCI-H322M lung
# HOP-62 NSCLC = tested on: HOP-62 NSCLC
# NCI-H460 lung = tested on: NCI-H460 lung
# HOP-92 NSCLC = tested on: HOP-92 NSCLC
# NCI-H522 lung = tested on: NCI-H522 lung
# A549/ATCC NSCLC = tested on: A549/ATCC NSCLC
# 786-0 renal = tested on: 786-0 renal
# COLO 205 colon = tested on: COLO 205 colon
SMILES,growth (NCI-H23 lung),growth (NCI-H226 lung),growth (NCI-H322M lung),growth (HOP-62 NSCLC),growth (NCI-H460 lung),growth (HOP-92 NSCLC),growth (NCI-H522 lung),growth (A549/ATCC NSCLC),growth (786-0 renal),growth (COLO 205 colon)
CCN(CC)CCCOc1ccc2ncnc(Nc3ccc(Oc4cccc(C(F)(F)F)c4)c(Cl)c3)c2c1,15.4%,73.1%,16%,13.6%,-87.7% (active),27.3%,-2.46% (active),5.61% (active),-83.9% (active),-36.7% (active)
Cc1ccc(-c2nc3nc(-c4ccccc4)nc(N4CCCN(S(C)(=O)=O)CC4)c3o2)cc1,86.6%,58.1%,93.9%,66.5%,4.39% (active),84.9%,78.8%,38.8%,87.7%,86.5%
CCN(CC)CCN1C(=O)c2c(c(C)c3c(oc4ccc(OC)cc43)c2C)C1=O,97.9%,14.3%,95.2%,93.7%,74.3%,84.7%,95%,94.5%,-30% (active),96.1%
Cc1ccc(-c2csc(N(C(=O)N3CCN(c4cc5c(cc4F)c(=O)c(C(=O)O)cn5C4CC4)CC3)c3ccccc3)n2)cc1,-0.349% (active),7.91% (active),4.96% (active),4.78% (active),5.91% (active),-18% (active),-0.464% (active),13.7%,4.6% (active),8.13% (active)
Cc1ccc(/C=C/C(=O)Nc2ncc(Cc3ccc(F)cc3)s2)o1,75.2%,85.8%,59.4%,55.1%,30.4%,77.8%,38%,49%,66.5%,31.8%
O=C1/C(=C\c2cccc3nccnc23)SC(=S)N1CCc1ccc(O)cc1,93.7%,95.4%,96.4%,99.5%,105%,-0.0093% (active),81.9%,100%,94.8%,118%
CCCCC#Cc1c(I)n(C)c(=O)[nH]c1=O,14.4%,39.8%,101%,93.9%,103%,-89.7% (active),-13.4% (active),70.9%,98.2%,-36.8% (active)
CCn1c(-c2cc3c([nH]c4ccccc43)c(-c3cccc(O)c3)n2)n[nH]c1=S,68.4%,75.9%,73.2%,18.3%,47.1%,12.7%,-10.6% (active),38%,13.5%,92.5%
Cc1cccc2c1C[C@@]1(C2=O)C(c2ccc(C(C)(C)C)cc2)=NOS1=O (stereo not given in full),83.2%,80.7%,92.2%,90%,92.2%,74.3%,90.8%,90.3%,99.7%,105%
COC(=O)CC[C@@H]1O[C@@H](c2ccc(F)cc2)[C@@H](O)[C@H]1O,103%,101%,106%,104%,109%,93.9%,99.7%,112%,105%,110%
COc1cc2c(cc1OCCCCN1CCN(C(=S)SCCC(C#N)(c3ccccc3)c3ccccc3)CC1)N=C[C@@H]1CCCN1C2=O,-33.8% (active),-44.2% (active),-81.1% (active),7.67% (active),-73.9% (active),-72.4% (active),-54.1% (active),-32.1% (active),-85.2% (active),-7.95% (active)
COC(=O)C(Cc1ccccc1)NC(=O)c1ccc(NC(=O)c2[nH]c(C)c(Cl)c2Cl)c(OC(C)C)c1 (stereo not given),70%,88.6%,102%,90.3%,6.05% (active),101%,93.9%,6.57% (active),39.5%,102%
Cc1ccc(CNc2c3ccccc3nc3ccccc23)cc1,29.3%,41.5%,39.7%,43.7%,8.75% (active),3.24% (active),49%,26.1%,25.4%,0.281% (active)
CC(=O)OC(c1ccccc1)C1CCOC1=O (stereo not given),93.8%,93.6%,106%,99.2%,109%,93.2%,78.1%,99%,94.8%,170%
O=S(=O)(Oc1ccc(Br)cc1)c1ccc(Cl)cc1,89.4%,100%,97.3%,105%,110%,102%,97.4%,101%,89.2%,108%
CCN1C(=O)N(CC)C2Nn3c(s/c(=C\c4ccccc4Br)c3=O)=NC21 (stereo not given),25.6%,57.5%,46.7%,37%,4.16% (active),42.9%,-12.8% (active),12.7%,25.3%,14.4%
c1ccc(CCNc2c3ccccc3nc3ccccc23)cc1,38.6%,56.3%,46.6%,55.1%,15.3%,-1.55% (active),39.8%,32.7%,38.1%,21.2%
COC(=O)c1c2c(n3ccccc13)C(=O)c1ccccc1C2=O,44.9%,73.8%,23.5%,68.7%,1.15% (active),77.8%,54.4%,-49.1% (active),71.5%,28.1%
CCN1C(=O)N(CC)C2C1NC(=S)N2/N=C/c1ccc(OC)cc1 (stereo not given),74.9%,78.8%,79.4%,59.5%,26.1%,70.5%,16.8%,41.7%,62.1%,41.7%
Cc1ccc2nc(NC(=O)CSc3nc(-c4ccccc4)c(C#N)c4nnnn34)sc2c1,103%,94.7%,108%,97.4%,104%,106%,89.4%,104%,114%,121%
C=C1CC[C@@H]2C(C)(C)[C@@H](O)CC[C@@]2(C)[C@@H]1COc1ccc2ccc(=O)oc2c1,75.3%,66.1%,109%,103%,87.8%,86.8%,66.9%,58.7%,89.6%,92%
N#Cc1c(-c2ccccc2)nc(SCC(O)CN2CCOCC2)nc1N1CCOCC1 (stereo not given),81.7%,80%,52.3%,48%,34%,30.7%,63.3%,80.3%,38.1%,81.1%
CNC(=O)c1ccccc1Nc1nc(Nc2cc(OC)c(OC)c(OC)c2)ncc1Br,-45.2% (active),10.1%,-23.2% (active),-32.8% (active),-36.9% (active),53.6%,-49.8% (active),-10.4% (active),-18.1% (active),-71.3% (active)
COc1cccc(/C=N/NC(=O)c2ccccc2N2CCCC2)c1O,53.3%,71.7%,49.6%,46.9%,20.9%,47.6%,-34.1% (active),70.5%,53.4%,54.3%
CCO/C=N/C1=C(C#N)C(c2ccc(F)cc2)c2sc3c(F)cccc3c2O1 (stereo not given),61.2%,67.8%,65.4%,50.9%,16.3%,58.8%,-22% (active),40.6%,35.2%,78.3%
CC1CCN(C(=O)CCCl)c2ccccc21 (stereo not given),90.6%,105%,107%,112%,101%,115%,84.9%,96.6%,110%,111%
C[C@]1(O)CC(=O)[C@]2(O)C3=C(C=C[C@]2(O)C1)C(=O)c1c(O)cccc1C3=O,-6.78% (active),89.3%,86.1%,49%,74.9%,-12.2% (active),-59.5% (active),103%,9.83% (active),-81.3% (active)
